Experimental data: PubChem BioAssay (Tox21)
Results filed as inconclusive are left out. Active and inactive are the calls of the source. Unless noted, the call rests on the fitted dose curve; in most records, active means well fitted cell-killing curve with a large enough effect in the repeat runs; inconclusive means weak or mixed curves, or effect the other way; inactive means no such curve, though single readings can be large or run the other way.

Test system: not listed separately
Assay: qHTS assay to identify small molecule agonists of the farnesoid-X-receptor (FXR) signaling pathway - cell viability counter screen (AID 743218); further: nearly all actives have a fitted effect of over 45% in size
Details: FXR-bla HEK293T viability, CellTiter-Glo luminescence, 16 h; series mostly up to 62.6 µM; viability change, negative = cytotoxic: at the top concentration
Method in brief: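 FXR-UAS-bla HEK 293T cells, plated 5 h at 37 C, were exposed to compounds for 16 h at 37 C. CellTiter-Glo was then added to the same wells as the bla readout; luminescence read after 30 min at room temperature.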
On the % scale 0 is the no-effect control and ±100 the full control effect.

Structure (SMILES)	viability change, negative = cytotoxic
Cc1ncc(CSSCc2cnc(C)c(O)c2CO)c(CO)c1O	1.31% (inactive)
NC(=O)Nc1nc2ccccc2[nH]1	0.386% (inactive)
Cc1nc(-c2ccc(OCC(C)C)c(C#N)c2)sc1C(=O)O	16.6% (inactive)
CC(O)CN(CCCN(C)C)CCCN(C)C (configuration not stated)	2.66% (inactive)
Cc1cc(C)c(NC(=O)CN(CC(=O)O)CC(=O)O)c(C)c1Br	5.87% (inactive)
CC(C)(O)c1ccccc1	7.32% (inactive)
Cc1onc(-c2ccccc2)c1-c1ccc(S(N)(=O)=O)cc1	-1% (inactive)
N#CCc1ccccc1[N+](=O)[O-]	3.4% (inactive)
O=C1C(CCS(=O)c2ccccc2)C(=O)N(c2ccccc2)N1c1ccccc1 (configuration not stated)	3.93% (inactive)
CCOC(=O)Cn1c(=O)sc2cccc(Cl)c21	-20.6% (inactive)
CCCCCC[C@@H](CCC)C(=O)O	0.103% (inactive)
NC(=O)c1ncn([C@@H]2O[C@H](CO)[C@@H](O)[C@H]2O)c1O	33.1% (inactive)
NCCN1CCNC1=O	2.17% (inactive)
CSc1ccc(C=O)cc1	-10.4% (inactive)
CCC(C)(C)C1CCC(OC)CC1 (configuration not stated)	20% (inactive)
C=CCSCC1Nc2cc(Cl)c(S(N)(=O)=O)cc2S(=O)(=O)N1 (configuration not stated)	-0.497% (inactive)
Cc1c(F)cc2c(=O)c(C(=O)O)cn3c2c1CCC3C (configuration not stated)	-3.8% (inactive)
CCCOCC(C)OCC(C)O (configuration not stated)	1.6% [at 81.1 µM] (inactive)
C#CC(O)CCCCC (configuration not stated)	-2.19% [at 81.1 µM] (inactive)
O=S(=O)(O)c1ccccc1O	-4.22% (inactive)
NS(=O)(=O)c1cc2c(cc1Cl)NC(CSCc1ccccc1)=NS2(=O)=O	1.92% (inactive)
CC(=O)c1ccc(C)cc1	45.1% (inactive)
CC(CCO)CCCC(C)(C)O (configuration not stated)	-7.79% (inactive)
CC1(C)OC(=O)Nc2ccc(Br)cc21	0.556% (inactive)
CC(C)COC(=O)c1ccccc1O	8.78% (inactive)
CCCCC=O	-15.1% (inactive)

Molecular target: Bile acid receptor (Homo sapiens) (UniProt Q96RI1)
Assay: qHTS assay to identify small molecule agonists of the farnesoid-X-receptor (FXR) signaling pathway (AID 743220; active means well fitted activation curve with a large enough effect in the signal ratio in the repeat runs, not every such curve was filed as active; the % refers to the signal ratio)
Details: HEK293T FXR-UAS-bla, beta-lactamase FRET ratio, 16 h; series mostly up to 62.6 µM; activation: at the top concentration
Method in brief: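 Beta-lactamase reporter under UAS control in GeneBLAzer FXR HEK 293T cells (5000/well) measured with LiveBLAzer FRET substrate after 2 h at room temperature. Compound exposure lasted 16 h at 37C.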

Sequence of Bile acid receptor (Homo sapiens) (Q96RI1 whole entry, looked up): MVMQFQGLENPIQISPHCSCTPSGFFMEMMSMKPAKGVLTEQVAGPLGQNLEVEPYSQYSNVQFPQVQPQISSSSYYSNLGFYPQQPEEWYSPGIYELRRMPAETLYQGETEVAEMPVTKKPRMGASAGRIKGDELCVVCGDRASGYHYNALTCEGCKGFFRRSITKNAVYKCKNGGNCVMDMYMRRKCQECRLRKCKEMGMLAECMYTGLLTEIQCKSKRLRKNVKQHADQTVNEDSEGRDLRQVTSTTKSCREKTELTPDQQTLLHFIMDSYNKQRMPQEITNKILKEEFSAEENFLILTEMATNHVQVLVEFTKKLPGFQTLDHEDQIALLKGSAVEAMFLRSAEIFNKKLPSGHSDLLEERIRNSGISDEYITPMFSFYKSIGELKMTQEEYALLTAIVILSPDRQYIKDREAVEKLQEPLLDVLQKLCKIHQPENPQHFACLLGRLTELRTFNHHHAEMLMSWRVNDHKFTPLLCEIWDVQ

Structure (SMILES)	activation
Cc1ncc(CSSCc2cnc(C)c(O)c2CO)c(CO)c1O	-0.69% (inactive)
CCCCCCC(CCCCCCCCCCC(=O)OCC(COC(C)=O)OC(C)=O)OC(C)=O (configuration not stated)	0.373% (inactive)
NC(=O)Nc1nc2ccccc2[nH]1	0.974% (inactive)
O=C(O)C(O)[C@H](O)[C@@H](O)[C@H](O)[C@H](O)CO (some centres not stated)	-2.03% [at 81.1 µM] (inactive)
N#CCc1ccccc1[N+](=O)[O-]	-1.29% (inactive)
CCOC(=O)Cn1c(=O)sc2cccc(Cl)c21	2.97% (inactive)
O=C(O)c1cccc(C(=O)O)n1	-0.527% (inactive)
Cc1cc(C)cc(OCC2CNC(=O)O2)c1 (configuration not stated)	-0.847% (inactive)
NC(=O)c1ncn([C@@H]2O[C@H](CO)[C@@H](O)[C@H]2O)c1O	4.21% (inactive)
O=C(O)/C=C/c1ccc(Cn2ccnc2)cc1	0.305% (inactive)
CCC(C)(C)C1CCC(OC)CC1 (configuration not stated)	0.248% (inactive)
C=CCSCC1Nc2cc(Cl)c(S(N)(=O)=O)cc2S(=O)(=O)N1 (configuration not stated)	-0.148% (inactive)
CCCOCC(C)OCC(C)O (configuration not stated)	-0.545% [at 81.1 µM] (inactive)
CC(CCO)CCCC(C)(C)O (configuration not stated)	-0.798% (inactive)
CC1(C)OC(=O)Nc2ccc(Br)cc21	4.95% (inactive)
CCCCC=O	1.46% (inactive)
